PubChem BioAssay AID1045 (SRMLSC, 2008)
Screen size: about 1,500 compounds; about 1,400 (93%) were called active. How the calls were made is not given here. So high a share suggests a set chosen from earlier hits. The list is a sample of the results. Entries with a potency or affinity are not part of this list.

Assay: viability of HCT116 lacking mutant beta-catenin – cell-based, human colon tumor, dose response (AID 1045)
Details: HCT116 beta-catenin knockout viability, CellTiter-Glo, 60 h; series mostly up to 30 µM; viability: at the top concentration

Structure (SMILES) | viability
c1ccc(-c2cc3n(c2)CCc2ccccc2-3)cc1 | 80.8% (inactive)
CC(C[N+](C)(C)C)OC(N)=O (stereo not given) | 94.6% (inactive)
CC1CCN(CC(=O)N2c3ccccc3CCc3ccccc32)CC1 | 91.3% (inactive)
O=C(CSc1nnc(-c2ccccc2Cl)o1)Oc1ccc(Br)cc1 | 102% (inactive)
Cc1ccc(C(=O)Nc2ccccc2C(=O)NC(C(=O)O)C(C)C)cc1 (stereo not given) | 92.6% (inactive)
CCOC(=O)Nc1ccc(C)cc1Br | 97.8% (inactive)
Cc1nn(C(=O)N2CCOCC2)c(C)c1C | 93.1% (inactive)
O=S(=O)(NCCc1csc(-c2cccnc2)n1)c1ccc2c(c1)OCCO2 | 97.6% (inactive)
CCOc1ccccc1NC(=O)Cn1cnc2c(nnn2-c2cccc(OC)c2)c1=O | 89.3% (inactive)
COCCn1c(=NC(=O)CSCC(=O)Nc2cc(C)on2)sc2cc(C(=O)OC)ccc21 | 114% (inactive)
CCOc1c(OC)ccc2c3c(c(=O)oc12)CCCC3 | 92.8% (inactive)
CCOc1ccc(C2/C(=C(\O)c3c(C)[nH]c(C(=O)OC)c3C)C(=O)C(=O)N2CCN(C)C)cc1 (stereo not given) | 101% (inactive)
COC(=O)c1cn(NC(=O)c2cc(OC)c(OC)c(OC)c2)c(=O)c2ccccc12 | 80% (inactive)
Cc1[nH]nc2c1C(c1ccsc1C)C(C#N)=C(N)O2 (stereo not given) | 94.6% (inactive)
CC(C)CCCCCCNC(=S)Nc1ccc(S(=O)(=O)N2CCOCC2)cc1 | 83.6% (inactive)
CC(=O)c1c(C)nc(-c2ccc(Cl)cc2Cl)n1O | 94.7% (inactive)
Cc1cc(NC(=O)CSc2nc(-c3cccnc3)ccc2C#N)no1 | 88.9% (inactive)
[N-]=[N+]=NC1C[C@H](n2ccc(=O)[nH]c2=O)O[C@@H]1CO (stereo not given in full) | 97.4% (inactive)
COC(=O)c1cccc(N2C(=O)C(Cl)=C(N3CCOCC3)C2=O)c1 | 84.8% (inactive)
CS(=O)(=O)c1nc(-c2cccs2)cc(C(F)(F)F)n1 | 97.9% (inactive)
N#CC(c1ccc(Cl)nn1)c1ccc(Cl)cc1Cl (stereo not given) | 87% (inactive)
CCCCN(C)C(=O)C1CCC(=O)N(c2cc(OC)c(OC)c(OC)c2)C1c1ccc(OC)cc1 (stereo not given) | 100% (inactive)

Structure (SMILES) | viability
O=C(NCc1ccc(F)cc1)C1C2C=CC3(CN(Cc4cccnc4)C(=O)C13)O2 (stereo not given) | 99.1% (inactive)
COCCNC(=O)NC1(C(F)(F)F)Oc2ccc(Cl)cc2O1 (stereo not given) | 90.1% (inactive)
COC(=O)c1ccc(/C=C(\C#N)C(=O)NC(C)c2ccccc2)cc1 (stereo not given) | 81.2% (inactive)
COC(=O)c1ccc(Oc2nc(C(N)=O)cc(-c3ccccc3)n2)cc1 | 89.1% (inactive)
CC(C)(C)c1ccc(CNc2ccc([N+](=O)[O-])cn2)cc1 | 87.2% (inactive)
Cc1ccc(CNc2ccc(O)cc2)cc1 | 89.3% (inactive)
CCN(CCNC(=O)Nc1ccc(Cl)cc1)c1ccccc1 | 99.3% (inactive)
O=C(c1nnc(Cc2ccc(Cl)cc2)o1)N1CCc2ccccc2C1 | 87.9% (inactive)
CN1CCN(c2nc(N3CCN(c4ccccc4)CC3)ncc2F)CC1 | 80.7% (inactive)
CNC(=O)C1C(=S)NC(N)=C(C#N)C1c1ccccc1 (stereo not given) | 81.2% (inactive)
CCC(Sc1nc2sc(C(=O)OC)c(C)c2c(=O)n1N)C(=O)N(CC)CC (stereo not given) | 98.7% (inactive)
Cc1cc(NS(=O)(=O)c2ccccc2)cc(Cl)c1O | 94.8% (inactive)
O=C(NNc1nc2cc3c(cc2s1)OCO3)c1cccc(F)c1 | 91% (inactive)
COc1ccc(C(=O)OC2CCN(c3ncc(C(F)(F)F)cc3Cl)CC2)cc1 | 92.8% (inactive)
COc1ccc(CCN2C(=O)CN(Cc3ccccc3)CC2=O)cc1OC | 86.4% (inactive)
O=C(NCCOc1ccccc1)C(c1ccccc1)c1ccccc1 | 101% (inactive)
Cc1cc2ncn(C(=O)N3CCC(C)CC3)c2cc1C | 96.2% (inactive)
COC(C)(C)[C@H](O)COc1c2ccoc2cc2oc(=O)ccc12 | 96.7% (inactive)
CCOC(=O)c1[nH]c2ccc(OC)cc2c1NC(=S)N1CCN(c2ccccc2)CC1 | 93.1% (inactive)
Oc1ccc(C=Nc2ccc3ncccc3c2)c(O)c1 | 82.3% (inactive)
CCN(CC)S(=O)(=O)c1ccc(-c2nnc(SCc3nnc(-c4ccccc4)o3)o2)cc1 | 81.1% (inactive)
O=C(Nc1cccc(C(F)(F)F)c1)C12CC3CC(CC(C3)C1)C2 | 91.7% (inactive)

Structure (SMILES) | viability
CN(C)c1nn(C(=O)Nc2cccc(C(F)(F)F)c2)cc1-c1ccccc1 | 82.9% (inactive)
CCCCCn1c(Sc2ccccc2)nc2c1c(=O)[nH]c(=O)n2C | 83.4% (inactive)
CC(C(=O)NC(=O)NCc1ccccc1)N1C(=O)c2ccccc2C1=O (stereo not given) | 107% (inactive)
Cc1cc(NC(=O)Cn2c(=O)n(Cc3ccccc3)c(=O)c3ccccc32)no1 | 83.5% (inactive)
Cc1cc(Cl)ccc1N=c1ssnc1Cl | 91.1% (inactive)
CCN(CC)C(=O)CCCOc1ccc(Cl)cc1Cl | 83% (inactive)
O=C(Nc1cccc2ccccc12)N1CCN(Cc2ccc3c(c2)OCO3)CC1 | 96.3% (inactive)
COc1ccc(C(C)=O)cc1CSc1nc2ccccc2o1 | 96.2% (inactive)
CCOC(=O)C1=C(C)NC(=S)N(C(C)=O)C1c1ccc(Cl)cc1 (stereo not given) | 82.2% (inactive)
Cc1cc(C)c2c(=O)n(CC(=O)N3CCC(Cc4ccccc4)CC3)sc2n1 | 80.1% (inactive)
Cc1sc2c(=O)n3c(nc2c1C(=O)NCCCN1CCOCC1)CCCCC3 | 97.5% (inactive)
CCCCNS(=O)(=O)c1ccc2nc(-c3cccnc3)cc(C(=O)NC3CC3)c2c1 | 92.2% (inactive)
O=C(NCc1ccccn1)c1c(O)c2cccc3c2n(c1=O)CC3 | 97.4% (inactive)
CNC(=S)N/N=C(\C)c1ccc(N2CCOCC2)cc1 | 91.4% (inactive)
COc1cccc(OCC(=O)NN=C2c3ccccc3-c3ccccc32)c1 | 97% (inactive)
O=C(CSc1ncnc2c1nnn2-c1ccc(F)cc1)NCC1CCCO1 (stereo not given) | 84% (inactive)
Cc1cc(NC(=O)c2sc(Nc3cccc(C(F)(F)F)c3)nc2N)no1 | 88.3% (inactive)
COc1ccc(Nc2oc(COc3ccc(Cl)cc3)nc2C#N)cc1 | 84.1% (inactive)
CCCn1c(SCC(=O)c2ccc3c(c2)NC(=O)CO3)nc2ccccc21 | 82.9% (inactive)
C=CCNc1nc(Nc2ccc(-c3nc4ccccc4o3)cc2)nc(N2CCOCC2)n1 | 93.2% (inactive)
CCOC(=O)c1c(C2COc3ccccc3O2)csc1NC(=O)c1ccccc1 (stereo not given) | 87.7% (inactive)
O=C(CCNc1cc(Cl)cc(Cl)c1)c1ccco1 | 87.6% (inactive)

Structure (SMILES) | viability
O=C(NCc1ccc2c(c1)OCO2)c1ccc2c(c1)C(=O)N(CC1CCCO1)C2=O (stereo not given) | 105% (inactive)
COC(=O)COc1ccc(S(=O)(=O)NCc2ccncc2)cc1 | 96.7% (inactive)
C=CCNC(=O)c1ccccc1NC(=O)c1ccccc1C | 101% (inactive)
CCOc1ccc(N(CC(=O)NC2CCCCCC2)S(=O)(=O)c2c(C)noc2C)cc1 | 101% (inactive)
Nc1c(NCCN2CCOCC2)c2ccccc2oc1=O | 85.6% (inactive)
COc1cccc2cc(C(=O)N(C)C)c(=O)oc12 | 92.8% (inactive)
Cc1[nH]nc2c1C(C1CC=CCC1)C(C#N)=C(N)O2 (stereo not given) | 96.1% (inactive)
Cc1cc(C)c2c(=O)n(CC(=O)NCCCN3CCOCC3)sc2n1 | 83.9% (inactive)
N/C(=N\c1nc(C(F)(F)F)cc(=O)[nH]1)Nc1ccc(Cl)cc1 | 90.8% (inactive)
OCCn1c(C(F)(F)F)nc2ccccc21 | 90.5% (inactive)
COC(=O)Nc1nc2c(s1)CCCC2 | 104% (inactive)
O=C(N/N=C/c1ccc(O)c(O)c1O)/C(=C/c1ccc([N+](=O)[O-])cc1)NC(=O)c1ccccc1 | 81.1% (inactive)
COc1ccc(N2CCN(C(c3cc(OC)ccc3OC)c3nnnn3CC3CCCO3)CC2)cc1 (stereo not given) | 89.4% (inactive)
Cc1cccc(CS(=O)(=O)c2nnc([C@H](Cc3ccccc3)NC(=O)OC(C)(C)C)o2)c1 | 92.4% (inactive)
CCCCS/C(N)=N/N=C/c1ccccc1O | 97.4% (inactive)
CC(C)c1cc(=O)oc2c3c4c(cc12)CCCN4CCC3 | 86.2% (inactive)
CN1/C(=C\C(=S)NC(=O)c2ccc([N+](=O)[O-])cc2)C(C)(C)c2ccccc21 | 94.3% (inactive)
O=S(=O)(c1cccc2ccccc12)N1CCSC1 | 96.6% (inactive)
CCCCn1c(=NC(=O)c2ccco2)c(C(=O)OCC)cc2c(=O)n3ccccc3nc21 | 81.3% (inactive)
Cc1cc(Nc2ccccc2)nn1C(=O)c1ccccc1 | 98.3% (inactive)
CCCC(=O)Nc1ccc(C)c(O)c1 | 93.3% (inactive)
COC(=O)c1cc(OC)c(OC)cc1NC(=O)c1ccccc1 | 89% (inactive)

Structure (SMILES) | viability
OC1(c2cccc(C(F)(F)F)c2)CCN(c2ccc(-c3ccccc3)nn2)CC1 | 93.7% (inactive)
CCN(CC)c1ccc(N=Cc2ccc(N(CC)CC)cc2O)cc1 | 87.8% (inactive)
CCCCNC(=O)Nc1c(C(=O)OC)[nH]c2ccc(C)cc12 | 81.5% (inactive)
CN(C)S(=O)(=O)c1cccc(NC(=O)COC(=O)c2cccc(S(=O)(=O)N3CCc4ccccc4C3)c2)c1 | 91.7% (inactive)
c1ccc2c(c1)CCCC2C1=NCCN1 (stereo not given) | 96.7% (inactive)
O=C(Nc1cccc2ccccc12)c1onc2c1CCCC2 | 87.9% (inactive)
COc1ccc(NC(=O)CCCn2c(=O)c3sccc3n(Cc3ccccc3)c2=O)cc1 | 90.1% (inactive)
OC1C2CN3CCN(C2)CC1(Cc1ccccc1)C3 (stereo not given) | 97.8% (inactive)
O=C(c1ccc2c(=O)n(CC3CCCO3)c(=S)[nH]c2c1)N1CCN(c2ccccc2)CC1 (stereo not given) | 99.5% (inactive)
CCOC(=O)N1CCN(C(=O)c2nn(-c3ccc(C)cc3)c(=O)c3c2c2ccccc2n3C)CC1 | 88.9% (inactive)
C=CCNc1nnc(SC2CC(=O)N(c3ccc(OC)cc3)C2=O)s1 (stereo not given) | 101% (inactive)
COc1ccc(S(=O)(=O)CCC(=O)N(C)c2ccc(OC)cc2OC)cc1 | 87% (inactive)
Cc1c(Cl)ccc2sc(NC(=O)CN3C(=O)c4ccccc4C3=O)nc12 | 101% (inactive)
CCCCN1C[C@H](O)[C@@H](O)[C@H](O)[C@H]1CO | 99.3% (inactive)
O=C(COC(=O)c1c2c(nc3ccccc13)CCCC2)Nc1ccc2c(c1)OCO2 | 83.9% (inactive)
O=C(COC(=O)c1cccnc1Nc1cccc(C(F)(F)F)c1)NCc1ccc2c(c1)OCO2 | 84.7% (inactive)
CCOC(=O)Cn1c2ccccc2c2nc3ccccc3nc21 | 89.9% (inactive)
Cc1ccc(Cn2nc(C)c(NC(=O)CSc3nc4c(c(C(F)(F)F)n3)CCc3ccccc3-4)c2C)cc1 | 90.2% (inactive)
COc1ccc(CCn2c(N)c(C(=O)NCc3ccco3)c3nc4ccccc4nc32)cc1OC | 81.8% (inactive)
COc1ccccc1CN=Cc1[nH]c2ccc(Br)c(Cl)c2c1O | 80.3% (inactive)
COc1ccc(C(=O)OCC(=O)c2cc(OC)ccc2OC)c(OC)c1 | 88.4% (inactive)
O=C1[C@H]2[C@H]3[C@H](O)[C@H](O)C/C(=N\OC[C@@H](O)COCc4ccco4)[C@@H]3CC[C@H]2C(=O)N1c1ccc(F)cc1F | 93.9% (inactive)
